Measurements published in PubChem BioAssay AID1578 (Sanford-Burnham Center for Chemical Genomics, 2009).
The campaign covered roughly 290,000 compounds. About 3,000 (1%) were called active. Cut-off read from the data, not from the text of the source: active = inhibition mostly above about 36% (no sharp cut-off); inactive = mostly below about 34%. The entries come from a sample that favours actives as a whole.

experiment: inhibition of NOD1-driven NF-kB reporter – cell-based, luminescence, uHTS, primary screen (AID 1578); details: NOD1-driven NF-kB luciferase reporter cells, at 4 µM, active compounds read high;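 note: HEK-293T reporter cells stimulated with the NOD1 agonist gamma-tri-DAP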

Compound	inhibition
N#C/C(=C\c1cccc([N+](=O)[O-])c1)C(=O)NCC1CCCO1 (configuration not stated)	-21% (inactive)
Cc1ccc(Cl)cc1N1CCN(Cc2nnnn2Cc2ccco2)CC1	-5.9% (inactive)
O=C(NCc1cccnc1)C1CCCN(S(=O)(=O)c2cccc3nsnc23)C1 (configuration not stated)	-7.8% (inactive)
Cc1ccccc1S(=O)(=O)Cc1ccc(C(=O)NCCCN2CCN(C)CC2)o1	-8.5% (inactive)
CCCN1C/C(=C/c2ccc3c(c2)OCO3)C(=O)/C(=C/c2ccc3c(c2)OCO3)C1	67.2% (active)
CCOc1ccc(NS(=O)(=O)c2ccc(NC(=O)C3CC3)cc2)cc1	23.9% (inactive)
CCOC(=O)N1CCN(CC(O)COc2c(C)cccc2C)CC1 (configuration not stated)	24.9% (inactive)
O=C(O)c1ccc(Nc2ncnc3scc(-c4ccccc4)c23)cc1	-63% (inactive)
Clc1ccc(-n2ncc3c(N4CCCCCC4)ncnc32)cc1	78.4% (active)
Cc1cccc(NC(=O)CCCN2C(=O)C(c3ccccc3)Oc3cccnc32)c1C (configuration not stated)	42.2% (active)
COC(=O)c1nc(NC(=O)c2cc(OC)c(OC)c(OC)c2)n[nH]1	15.5% (inactive)
COc1ccc(N(C(=O)Cn2nnc(-c3ccc(F)cc3)n2)C(C)C(=O)NC2CCCC2)cc1 (configuration not stated)	-22.6% (inactive)
Cn1c(=O)c2c(nc(N/N=C/c3ccc(OC(=O)c4ccco4)cc3)n2Cc2ccccc2)n(C)c1=O	26.6% (inactive)
O=S(=O)(CC(CN1CCCCC1)N1CCCCC1)c1ccc2ccccc2c1 (configuration not stated)	-6.3% (inactive)
COc1cccc(CNc2ncn[nH]2)c1OCc1ccc(F)cc1	-21.2% (inactive)
Cc1cc(C)c(C2C(C#N)=C(N)Oc3n[nH]c(C)c32)cc1CN1CCOCC1 (configuration not stated)	-16% (inactive)
COc1cc(NC(=O)[C@H](C)NC(=O)N2CCn3c2nc2ccccc23)cc(OC)c1	5.6% (inactive)
ClC(/C=N/n1cnnc1)=C/c1ccccc1	1.7% (inactive)
CC(C)(C)C(=O)NC(=S)Nc1sc2c(c1C#N)CCCCC2	-10.7% (inactive)
CCOC(=O)c1c(CSc2ccccc2)oc2ccc(O)cc12	98.6% (active)
Cc1nonc1NC(=O)CSc1nc(C23CC4CC(CC(C4)C2)C3)nc2ccccc12	2.5% (inactive)
CN1CCC(OC(=O)c2ccco2)CC1	-32.4% (inactive)
COc1ccc2oc(C(=O)NCc3cc(OC)c(OC)cc3OC)c(C)c2c1	17.1% (inactive)
COc1ccc(CNC(=O)CCC(=O)N2CC(C)Oc3ccccc32)cc1 (configuration not stated)	-16.3% (inactive)
O=C(NC1CCN(S(=O)(=O)c2cccc(F)c2)CC1)c1ccc(F)cc1	-9.7% (inactive)

Compound	inhibition
CCOc1ccc2c(c1)OC(c1ccccc1)(C(F)(F)F)NC2=O (configuration not stated)	-42.1% (inactive)
c1ccc(C2[C@H]3CN(Cc4cccnc4)[C@H](c4ccccc4)C34CC2(c2ccccc2)C4)cc1 (some centres not stated)	-5.1% (inactive)
N#C/C(=C(/O)COC(=O)c1ccc(O)cc1)c1nc2ccccc2[nH]1	-5.6% (inactive)
CN(C)CCN(C(=O)c1ccc(N2C(=O)CCC2=O)cc1)c1nc2cc3c(cc2s1)OCO3	-20.4% (inactive)
CN1/C(=C/C(=O)CSc2ccccc2C(=O)O)C(C)(C)c2ccccc21	10.5% (inactive)
Cc1ccc(Nc2c(-c3ccc(C)o3)nc3cnccn23)cc1	-9.7% (inactive)
Cc1nc2ccccc2c(=O)n1N	-11.6% (inactive)
N#CC1=C(N)Oc2ccc3ccc(O)cc3c2C1c1cccnc1 (configuration not stated)	-18.7% (inactive)
CCN(CC)CCNCc1cc(Br)ccc1OCC(=O)NCc1ccccc1	7.4% (inactive)
Cc1ccc(NCc2ccncc2)c(Br)c1	63.7% (active)
O=C(CCN1C(=O)/C(=C/c2ccc3c(c2)OCO3)SC1=S)Nc1ccccc1	-5.3% (inactive)
O=C(Oc1ccc(Cl)c2cccnc12)c1cccc([N+](=O)[O-])c1	-6.9% (inactive)
CC1CCCN(c2ccc3nc4ccccc4c(=O)n3n2)C1 (configuration not stated)	28.3% (inactive)
O=S(=O)(Nc1cccc(-c2cn3cccnc3n2)c1)c1ccc(F)cc1	-1.4% (inactive)
CC(=O)c1ccc(OCC(=O)NC(=O)NC2CCCCC2)cc1	6.2% (inactive)
O=[N+]([O-])c1cccc(Nc2nc(Cl)nc(Cl)n2)c1	14.4% (inactive)
CC1CCCN(S(=O)(=O)c2ccc(NC(=O)Cn3nnc(-c4ccccc4F)n3)cc2)C1 (configuration not stated)	-31.2% (inactive)
CS(=O)(=O)N(CCC#N)Cc1ccc(C=O)o1	-32.9% (inactive)
CC(NC(=O)CSc1nc2ccc(N)cc2s1)c1ccccc1 (configuration not stated)	-0.6% (inactive)
CC(C)OC(=O)c1cc2c(=O)[nH]c(C(Cl)(Cl)Cl)nc2o1	-25.8% (inactive)
COC(=O)c1ccc(C(=O)OC)c(NC2=NS(=O)(=O)c3ccccc32)c1	-20.3% (inactive)
Nc1c(Cl)ncnc1N/N=C/c1ccnc2ccccc12	8.6% (inactive)
O=C(Nc1ccc(Br)c(C(F)(F)F)c1)c1ccccc1	7.5% (inactive)
Cc1ccc(C2C(/C=C3/SC(=S)NC3=O)=C(c3cccs3)Oc3ccccc32)cc1 (configuration not stated)	88% (active)
Cc1nn(C)c(Cl)c1NC(=O)OCc1ccccc1	-9.7% (inactive)

Compound	inhibition
Cc1ccc(C(=O)COC(=O)c2ccc(-c3cnc4ccccc4n3)cc2)cc1C	-22.2% (inactive)
CSc1ccc(C(=O)C2CCCN(C(=O)CN3CCOC3=O)C2)cc1 (configuration not stated)	-29.8% (inactive)
CCOC(=O)c1ccc2ncc(C(=O)OCC)c(Nc3ccc(N4CCOCC4)cc3)c2c1	107% (active)
Cc1ccc(Sc2ccc(/C=N/O)cc2[N+](=O)[O-])cc1	54.4% (active)
Clc1nccnc1-c1ccccc1	-25.1% (inactive)
C=CCNC(=S)N1CCN(c2ccc([N+](=O)[O-])cc2)CC1	4.7% (inactive)
O=C(N/N=C/C=C/c1ccccc1)c1cc(C2CC2)[nH]n1	0.1% (inactive)
O=C(O)CCCN1C(=O)/C(=C/C=C/c2ccco2)SC1=S	23.3% (active)
N#C/C(=C\c1ccc2c(c1)OCCO2)C(=O)Nc1ccc(C(=O)O)cc1	1.3% (inactive)
CCOc1ccc(C(=O)Nn2cnnc2)cc1OCC	-0.7% (inactive)
Brc1ccc(CSc2ncn[nH]2)cc1	19% (inactive)
Cc1c(CCOC(=O)c2cc([N+](=O)[O-])cc([N+](=O)[O-])c2)sc[n+]1CC(=O)c1ccccc1	-27.6% (inactive)
Clc1ccc(COn2c(-c3ccc(Cl)cc3)nc3ccccc32)cc1	-31.8% (inactive)
COc1ccccc1CN1CC(C(=O)NCCc2ccc(Cl)cc2)CC1=O (configuration not stated)	-8.7% (inactive)
O=C(N/N=C/c1ccccc1)c1ccc(-c2ccccc2)cc1	-17.2% (inactive)
COc1ccc(C(=O)/C=C/c2cccc(OCc3ccccc3)c2)cc1CSCC(=O)O	11.8% (inactive)
Cc1cc(NC(=O)CSc2nc(Cc3ccc(O)cc3)c(C)[nH]2)no1	29.2% (inactive)
COc1ccc(/C=C2\SC(=O)N(CCNC(=O)Cc3coc4cc(C)ccc34)C2=O)cc1OC	-2.7% (inactive)
COc1ccc(/C=C/C(=O)c2ccc(C(=O)/C=C/c3ccc(OC)c(OC)c3)cc2)cc1OC	-4.9% (inactive)
COc1ccccc1NC(=S)NCCc1c[nH]c2ccccc12	86% (active)
O=C(Nc1ccccc1)c1ccc(CN2CCc3ccccc3C2)cc1	37.2% (inactive)
CCOC(=O)N1CCN(S(=O)(=O)N2CCCC(C(=O)NCc3ccc(F)cc3)C2)CC1 (configuration not stated)	3.3% (inactive)
CCOC(=O)c1c(CSc2ccc(C)cc2)n(C)c2cc(Br)c(O)c(CN(C)C)c12	-29.9% (inactive)
O=C(N/N=C/c1ccc(Cl)cc1Cl)C(=O)NC1CC1	-3.9% (inactive)
Cc1nn(Cc2c(F)c(F)c(F)c(F)c2F)c(C)c1NC(=O)c1c([N+](=O)[O-])c(C)nn1C	10.1% (inactive)

Compound	inhibition
CCOc1ccc(C(=O)NCc2ccncc2)cc1	-14.8% (inactive)
Cc1c(CN(C)Cc2cn(C)nc2-c2ccccc2F)[nH]c2ccccc12	-13.2% (inactive)
O=C(NCCOc1ccc(Cl)cc1)c1ccc2ccccc2n1	-22.8% (inactive)
N#CCCN(C(=O)CCl)c1cccc(Cl)c1	58% (active)
Cc1ccc(C(=O)CSc2nnc3c4ccccc4nc(Cc4ccccc4)n23)cc1	-10.1% (inactive)
COc1ccc(C2C(C(=O)N3CCC(C)CC3)c3ccccc3C(=O)N2C)cc1 (configuration not stated)	-14.1% (inactive)
CCOc1ccc2nc(SCC(=O)c3ccccc3)sc2c1	-38.9% (inactive)
CCCc1n[nH]c2c1C(=O)C(C(=O)OC)C(C)(C)C2 (configuration not stated)	11.5% (inactive)
Cc1cc(-c2ccc(C)c(S(=O)(=O)NCc3ccc(Br)cc3)c2)on1	72.5% (active)
O=C(C[N+]1(CC#Cc2ccccc2)CCCCC1)c1ccccc1	47.4% (active)
COc1cc(/C=N/NC(=O)c2ccncc2)ccc1OC(=O)c1ccco1	29.2% (inactive)
CN1CCN(c2ncnc3c2cnn3-c2ccc(Cl)cc2)CC1	-13.8% (inactive)
NNC(=O)c1cc(Cl)ccc1Cl	-38.8% (inactive)
CC(C)c1cccc(C(C)C)c1NC(=O)Cn1c(=O)cnc2ccccc21	-9.4% (inactive)
O=C1N(c2ccccc2)C[C@@H]2C[C@@H](c3cccs3)N3CCC[C@@]123	-35.1% (inactive)
OCCCC1CCCN(Cc2cn[nH]c2-c2ccc(F)cc2F)C1 (configuration not stated)	75% (active)
COc1cc(/C=N/Nc2ccc(C(=O)O)cc2)ccc1O	-8.3% (inactive)
Fc1ccc(/C=N/NC(=S)Nc2ccc(Cl)cc2Cl)cc1	8.9% (inactive)
C=CCn1c(COc2ccccc2)nnc1SCC(=O)N/N=C/c1cc(Cl)ccc1O	39.9% (active)
COc1cc(-c2nnc(SCC(=O)N(Cc3ccccc3)C(C)(C)C)o2)cc(OC)c1OC	10.5% (inactive)
CCOc1ccc(/C=N/N2C(=O)C(CC(=O)Nc3ccc(F)cc3F)SC2=NC)cc1OC (configuration not stated)	-23% (inactive)
CC(=O)c1c(C)nc(-c2ccccc2)nc1NC(=O)C(C)C	-18% (inactive)
